40 molecules from PubChem BioAssay (NCATS) can be followed below.

The structures appear in SMILES notation. Inconclusive results are not listed. Values without a mark were called inactive. Activity calls are given as the source filed them. The call rests on the fitted dose curve.
On the % scale 0 is the no-effect control and ±100 the full control effect.

The nature of the experiment: Primary qHTS for Vero E6 cytotoxicity: counterscreen for inhibitors of SARS-S pseudo-typed particle cell entry (AID 1479150). Conditions: cell viability; series mostly up to 57.1 µM; activity change, negative = cytotoxicity: at the top concentration. Background: Quantitative high-throughput screening tests each substance at several concentrations.
Regarding `CC(=O)N(CC(C)C(=O)O)c1c(I)cc(I)c(N)c1I` (stereo not given), the molecule was called inactive.

With `O=C(c1ccc(F)c(F)c1Nc1ccc(I)cc1F)N1CC(O)([C@@H]2CCCCN2)C1`, the result was inactive. Take `O=C(Nc1ccc(O)cc1)c1ccccc1O`: the “activity change, negative = cytotoxicity” value is -11.3%.

Regarding `COC(=O)[C@H]1[C@H]2C[C@@H]3c4[nH]c5cc(OC)ccc5c4CCN3C[C@H]2C[C@@H](OC(=O)/C=C/c2cc(OC)c(OC)c(OC)c2)[C@@H]1OC`, the “activity change, negative = cytotoxicity” value is 1.65% [at 15.3 µM]. For `Cc1c(C)c2c(c(C)c1OC(=O)CCC(=O)O)CC[C@@](C)(CCC[C@H](C)CCC[C@H](C)CCCC(C)C)O2`, the “activity change, negative = cytotoxicity” value is 4.28%. Same read-out and setting: the same measure for `C#C[C@]1(OC(C)=O)CC[C@H]2[C@@H]3CCC4=CC(=O)CC[C@@H]4[C@H]3CC[C@@]21C`: -7.27%. `CCCCN(CCCC)C(=S)[S-].CCCCN(CCCC)C(=S)[S-].[Zn+2]`: the outcome was inactive. Turning to `CC(OC(=O)NCC1(CC(=O)O)CCCCC1)OC(=O)C(C)C` (stereo not given), the “activity change, negative = cytotoxicity” value is 2.24%. The same measure, in the same setting: the same measure for `CC1CCCC(C)N1C(=S)Nc1cccc(C(F)(F)F)c1` (stereo not given): 4.93%.

`CCN(CC)CCOc1ccc2nc(N(C)C)sc2c1`: the “outcome” value was “inactive [at 114 µM]”. Consider `CCN(CC)C(=O)[C@]1(c2ccccc2)C[C@H]1CN`, for which the “activity change, negative = cytotoxicity” value was 2.47%. On the same count and under the same terms, the figure for `Cc1c(N)nc(C(CC(N)=O)NCC(N)C(N)=O)nc1C(=O)NC(C(=O)NC(C)C(O)C(C)C(=O)NC(C(=O)NCCc1nc(-c2nc(C(=O)NCCCN[C@@H](C)c3ccccc3)cs2)cs1)C(C)O)C(O[C@@H]1O[C@@H](CO)[C@@H](O)[C@H](O)[C@@H]1O[C@H]1O[C@H](CO)[C@@H](O)[C@H](OC(N)=O)[C@@H]1O)c1cnc[nH]1` (stereo not given in full) is -8.47%. For the molecule `N[C@H](Cc1cnc[nH]1)C(=O)O`, the outcome was inactive. Consider `CCCCCCCCCCCCCCCCCC(=O)NCCCC[C@H](NC(=O)CC[C@@H](NC(=O)[C@H](C)NC(=O)[C@@H](C)O[C@H]1[C@H](O)[C@@H](CO)OC(O)[C@@H]1NC(C)=O)C(N)=O)C(=O)O` (stereo not given in full), for which the “activity change, negative = cytotoxicity” value was 2.58%. As to `CN1N=C2CCN(C(=O)[C@H](COCc3ccccc3)NC(=O)C(C)(C)N)C[C@]2(Cc2ccccc2)C1=O`, the outcome was inactive. In the case of `CCC(c1ccccc1)c1c(O)c2ccccc2oc1=O` (stereo not given), the “activity change, negative = cytotoxicity” value is -11.2%. For `CCCCC(=O)N(Cc1ccc(-c2ccccc2-c2nn[nH]n2)cc1)[C@H](C(=O)O)C(C)C`, the “activity change, negative = cytotoxicity” value was -13.4%.

Regarding `CC1CCCCN1CCCOC(=O)c1ccccc1` (stereo not given), the molecule was called inactive. `N=C(N)c1ccc(/C=C/c2ccc(C(=N)N)cc2O)cc1`: the molecule was classed as inactive. Consider `C[C@H]1[C@H](OC(=O)CCC(=O)O)O[C@@H]2O[C@@]3(C)CC[C@H]4[C@H](C)CC[C@@H]1[C@@]24OO3`, for which the “activity change, negative = cytotoxicity” value was 4.44%. `CCCCCCCCCCCCCCCC(=O)OCC(O)C1OC(=O)C(O)=C1O` (stereo not given): the “activity change, negative = cytotoxicity” value is 0.202%. Same read-out and setting: the figure for `C=C1c2c(Cl)ccc(O)c2C(O)=C2C(=O)[C@@]3(O)C(O)=C(C(N)=O)C(=O)[C@@H](N(C)C)[C@@H]3[C@@H](O)[C@H]12` is -4.23%. In the case of `CN(C)CCC(O)(c1ccccc1)c1ccccc1Cl` (stereo not given), the outcome was inactive. Still for that read-out and setting: the same measure for `CC(C)N(CCCCOCC(=O)NS(C)(=O)=O)c1cnc(-c2ccccc2)c(-c2ccccc2)n1`: “inactive”; for `O=C(O)[C@H]1OC(O)[C@H](O)[C@@H](O)[C@@H]1O` (stereo not given in full): “inactive”. On to `O=C(O)C[C@@H]1CC[C@H](NC(=O)Cc2cccs2)B(O)O1`, for which the call was inactive.

For the molecule `CNCc1cc(-c2ccccc2F)n(S(=O)(=O)c2cccnc2)c1`, the “activity change, negative = cytotoxicity” value is 4.49%. For `CCC(=O)O[C@@H](OP(=O)(CCCCc1ccccc1)CC(=O)N1C[C@H](C2CCCCC2)C[C@H]1C(=O)O)C(C)C` (stereo not given in full), the outcome is “inactive [at 11.4 µM]”. As to `CN1c2c(nc(N)[nH]c2=O)NC[C@@H]1CNc1ccc(C(=O)N[C@@H](CCC(=O)O)C(=O)O)cc1`, the outcome is “inactive [at 5.34 µM]”. `C[C@H](Cc1cc2c(c(C(N)=O)c1)N(CCCO)CC2)NCCOc1ccccc1OCC(F)(F)F`: the “activity change, negative = cytotoxicity” value is 0.926%. Same read-out and setting: the same measure for `CCCCCCCCCCCCOC(=O)CS(=O)(=O)O`: 4.55%. The same measure, in the same setting: the figure for `O=C(O)c1cc2ccccc2c(Cc2c(O)c(C(=O)O)cc3ccccc23)c1O` is -10.5%.

As for `CN[C@@H]1[C@@H](O)[C@@H](O[C@@H]2[C@@H](O)[C@H](OC3O[C@H](CN)[C@@H](O)[C@H](O)[C@H]3O)[C@@H](N)C[C@H]2NC(=O)[C@@H](O)CN)OC[C@]1(C)O` (stereo not given in full), the “activity change, negative = cytotoxicity” value is -12.7% [at 26.4 µM]. As to `O=C(O)C(O)C(O)C(=O)O` (stereo not given), the “activity change, negative = cytotoxicity” value was -1.21%. The same measure, in the same setting: the figure for `CC(C)(C)C(=O)OCOC(=O)[C@@H]1N2C(=O)[C@@H](N=CN3CCCCCC3)[C@H]2SC1(C)C` is 2.35%. In the case of `CC(=O)Nc1c(I)c(C(=O)N[C@H]2C(O)O[C@H](CO)[C@@H](O)[C@@H]2O)c(I)c(N(C)C(C)=O)c1I` (stereo not given in full), the “activity change, negative = cytotoxicity” value is 1.79%.

For `COc1nc2ccc(Br)cc2cc1[C@@H](c1ccccc1)[C@@](O)(CCN(C)C)c1cccc2ccccc12`, the “activity change, negative = cytotoxicity” value is 3.12%. Turning to `COc1cc(N)cn[n+]1-c1ccccc1`, the molecule was classed as inactive. On to `CON=C1C[C@]2(C[C@@H]3C[C@@H](C/C=C(\C)C[C@@H](C)/C=C/C=C4\CO[C@@H]5[C@H](O)C(C)=C[C@@H](C(=O)O3)[C@]45O)O2)O[C@H](/C(C)=C/C(C)C)[C@H]1C`, for which the “activity change, negative = cytotoxicity” value was -1.71%.

For the molecule `OC(c1ccccc1)(c1ccccc1)C12CC[N+](CCOCc3ccccc3)(CC1)CC2`, the call was inactive.
